Out of some 5,500 compounds screened, about 2,000 (36%) were called active. Another 18% or so got no clear call; they are omitted. No stated cut-off is given here; in the data, active means normalized growth mostly below about 0.91 (no sharp cut-off); inconclusive means no clear call, values can overlap the other calls; inactive means mostly above about 0.92. This is one part of the list.
Experiment: chemical genetic growth profiling, strain panel (AID 1159580);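 further: tested at 20 µM; growth read once vehicle control cultures reached saturation at 30 °C; 1 = growth at the plate median or of vehicle wells; lower values mean less growth of the strain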
Conditions: S. cerevisiae deletion strains, growth OD

Measured: normalized growth

CNC(=O)N(C)c1nnc(C(C)(C)C)s1
inactive: locus YAL013W, strain DEP1, hits give low values 1.01 | locus YAL021C, strain ccr4, hits give low values 0.935 | locus YAL026C, strain drs2, hits give low values 0.993 | locus YAL030W, strain snc1, hits give low values 1 | locus YBL061C, strain skt5, hits give low values 0.997 | locus YBR009C, strain hhf1, hits give low values 1.01 | locus YBR021W, strain FUR4, hits give low values 1.04 | locus YBR023C, strain chs3, hits give low values 0.994 | locus YBR171W, strain sec66, hits give low values 0.983 | locus YBR229C, strain ROT2, hits give low values 1.01 | locus YBR231C, strain swc5, hits give low values 1.02 | locus YBR279W, strain paf1, hits give low values 0.996 | locus YCL011C, strain gbp2, hits give low values 0.985 | locus YCL016C, strain dcc1, hits give low values 0.979 | locus YCL029C, strain bik1, hits give low values 1.01 | locus YCL069W, strain vba3, hits give low values 0.988 | locus YCR088W, strain abp1, hits give low values 0.988 | locus YDL005C, strain med2, hits give low values 0.982 | locus YDL035C, strain GPR1, hits give low values 1.02 | locus YDL040C, strain nat1, hits give low values 0.99 | locus YDL074C, strain BRE1, hits give low values 1.03 | locus YDL101C, strain DUN1, hits give low values 1.02 | locus YDL134C, strain PPH21, hits give low values 1.01 | locus YDL185W, strain tfp1, hits give low values 0.959 | locus YDL192W, strain arf1, hits give low values 1.01 | locus YDR001C, strain nth1, hits give low values 0.977 | locus YDR069C, strain doa4, hits give low values 0.988 | locus YDR101C, strain arx1, hits give low values 1.01 | locus YDR137W, strain rgp1, hits give low values 0.999 | locus YDR150W, strain NUM1, hits give low values 1.01 | locus YDR159W, strain sac3, hits give low values 1.03 | locus YDR162C, strain NBP2, hits give low values 1.01 | locus YDR195W, strain ref2 0.946 | locus YDR297W, strain sur2, hits give low values 1.02 | locus YDR318W, strain mcm21, hits give low values 1.02 | locus YDR334W, strain swr1, hits give low values 0.982 | locus YDR335W, strain msn5, hits give low values 0.995 | locus YDR388W, hits give low values 1.02 | locus YDR392W, strain spt3, hits give low values 1.02 | locus YDR502C, strain sam2, hits give low values 1.02 | locus YEL003W, strain gim4, hits give low values 0.989 | locus YEL037C, strain rad23, hits give low values 0.981 | locus YEL061C, strain CIN8 (second series), hits give low values 0.98 | locus YEL061C, strain CIN8, hits give low values 1.01 | locus YER015W, strain faa2, hits give low values 0.99 | locus YER016W, strain bim1, hits give low values 0.987 | locus YER110C, hits give low values 1.01 | locus YER111C, strain swi4, hits give low values 1 | locus YER155C, strain BEM2 (second series), hits give low values 1.02 | locus YER155C, strain BEM2, hits give low values 1.01 | locus YER167W, strain BCK2, hits give low values 1.02 | locus YFR010W, strain ubp6, hits give low values 0.969 | locus YGL078C, strain dbp3, hits give low values 1.01 | locus YGL086W, strain mad1, hits give low values 1.01 | locus YGL167C, strain pmr1, hits give low values 0.976 | locus YGL173C, strain kem1, hits give low values 1 | locus YGL227W, strain vid30, hits give low values 1 | locus YGL240W, strain doc1, hits give low values 1.03 | locus YGL248W, strain PDE1, hits give low values 1.01 | locus YGL253W, strain hxk2, hits give low values 0.991 | locus YGR078C, strain PAC10, hits give low values 1.02 | locus YGR135W, strain pre9, hits give low values 1.02 | locus YGR229C, strain SMI1, hits give low values 1.04 | locus YGR252W, strain gcn5, hits give low values 1.05 | locus YHR013C, strain ard1, hits give low values 0.972 | locus YHR027C, strain rpn1, hits give low values 0.993 | locus YHR030C, strain SLT2, hits give low values 1.01 | locus YHR079C, strain IRE1 (second series), hits give low values 1.03 | locus YHR094C, strain hxt1, hits give low values 1.01 | locus YHR129C, strain ARP1, hits give low values 0.998 | locus YHR142W, strain chs7, hits give low values 0.979 | locus YHR200W, strain rpn10, hits give low values 1.02 | locus YIL066C, strain RNR3, hits give low values 1.02 | locus YIL073C, strain SPO22, hits give low values 1.07 | locus YIL125W, strain kgd1, hits give low values 1.02 | locus YIR030C, strain dcg1, hits give low values 1.02 | locus YJL092W, strain hpr5, hits give low values 0.976 | locus YJL095W, strain BCK1 (second series), hits give low values 0.993 | locus YJL095W, strain BCK1, hits give low values 1.01 | locus YJL115W, strain asf1, hits give low values 0.973 | locus YJL129C, strain trk1, hits give low values 0.999 | locus YJL134W, strain LCB3, hits give low values 1.02 | locus YJL154C, strain vps35, hits give low values 0.976 | locus YJL164C, strain tpk1, hits give low values 0.998 | locus YJL166W, strain qcr8, hits give low values 1.02 | locus YJL168C, strain set2, hits give low values 1.02 | locus YJL187C, strain SWE1 (second series), hits give low values 1.01 | locus YJR043C, strain POL32, hits give low values 1.03
